# Test results: PubChem BioAssay (Tox21)
# Active and inactive are the calls of the source. The call rests on the fitted dose curve; in most records, active means well fitted curve in the direction sought with a large enough effect in the repeat runs; inconclusive means weak or mixed curves; inactive means flat fitted curve, though single readings scatter.
# Assay: qHTS assay to test for compound auto fluorescence at 590 nm (red) in HEK293 cells (AID 720679)
# Conditions: red autofluorescence 540/590 nm; series mostly up to 91.3 µM
# Description: National Center for Advancing Translational Sciences [NCATS]
# NIH Chemical Genomics Center [NCGC]
# U.S. Environmental Protection Agency [EPA]
# National Institutes of Environmental Health Sciences [NIEHS]
# National Toxicology Program [NTP]
# U.S. Food and Drug Administration [FDA]
# Compound auto fluorescence often interferes with screening of the compound library against various biological targets and signaling pathways. Some of these compounds may have fluorophoric properties. Such properties may interfere with the assay outputs resulting in false positives and/or negatives. To decrease such complications and ensure the compound activities are relevant in terms of biological response, the Tox21 10K compound library was screened for auto fluorescence.
# From the fluorophores used as reporter signals in our screening assays, the auto fluorescence equivalencies of compounds against three fluorophores have been evaluated: Triamterene, Fluorescein and Rose Bengal sodium for blue, green and red fluorescence, respectively. The fluorescence intensities were measured using Excitation/Emission wavelengths at 405/460nm, 485/535nm and 540/590nm for blue, green and red labels, respectively. This assay includes the red fluorescence data.
# Tox21 Assay Protocol Summary:
# 2,000 HEK293 cells in 5 uL of culture medium containing 10% dialyzed FBS per well were dispensed into black wall/clear bottom 1536-well plates using a Multidrop Combi Dispenser (Thermo Scientific). The assay plates were incubated for 4-5 hr at 37C to allow cell attachment to the well bottom, followed by the transfer of 23 nL compound or DMSO vehicle by a pintool work station (Kalypsys, San Diego, CA). After the assay plates were incubated overnight at 37C and 5% CO2, fluorescence intensities in the assay plates were measured by an Envision (PerkinElmer, Shelton, CT) plate reader using three labels for measuring blue, green and red fluorescence at […] 460, 535 and 590nm respectively.
row,SMILES,outcome
1,CC(C)CCON=O,inactive
2,CC[N+]1(C)CCCC(OC(=O)C(O)(c2ccccc2)c2ccccc2)C1 (stereo not given),inactive
3,CCN(C(C)=O)c1cccc(-c2ccnc3c(C#N)cnn23)c1,inactive
4,CC(C)(C)CC(C)(C)c1ccc(O)cc1,inactive
5,C=CCSSCC=C,inactive
6,CC(C)(C)NCC(O)c1ccccc1Cl (stereo not given),inactive
7,c1ccc2c(c1)-c1cccc3cccc-2c13,inactive
8,CC[N+]1(CCOC(=O)C(O)(c2ccccc2)c2ccccc2)CCCCC1,inactive
9,COC1=CC(=O)O[C@@H](/C=C/c2ccc3c(c2)OCO3)C1,inactive
10,C=CCc1ccc(OC(=O)Cc2ccccc2)c(OC)c1,inactive
11,C=CC(=O)NC(C)(C)CC(C)=O,inactive
12,CCOC(=O)C1OC1(C)c1ccccc1 (stereo not given),inactive
13,CCCN(CCOc1c(Cl)cc(Cl)cc1Cl)C(=O)n1ccnc1,inactive
14,COc1ccc2c(c1OC)C(=O)O[C@H]2[C@@H]1c2cc3c(cc2CCN1C)OCO3,inactive
15,O=C(O)C(Cl)(Cl)Br,inactive
16,CC(Oc1cc(Cl)c(Cl)cc1Cl)C(=O)O (stereo not given),inactive
17,C=C(C)C(=O)OCCCCOC(=O)C(=C)C,inactive
18,Nc1ccc2c(c1)Cc1ccccc1-2,inactive
19,C1CCNCC1,inactive
20,O=C(Cl)OCCOCCOC(=O)Cl,inactive

row,SMILES,outcome
1,CN(C)c1ccc(N=O)cc1,inactive
2,CC(O)CN1CCN(CC(=O)[O-])CCN(CC(=O)[O-])CCN(CC(=O)[O-])CC1.[Gd+3] (stereo not given),inactive
3,C=CC(=O)OCC,inactive
4,CC(C)c1ccc(OP(=O)(Oc2ccc(C(C)C)cc2)Oc2ccc(C(C)C)cc2)cc1,inactive
5,O=C(NCNC(=O)NC1C(=O)NC(=O)N1CO)NC1C(=O)NC(=O)N1CO (stereo not given),inactive
6,Cc1nc2ccccc2c(=O)n1-c1ccccc1Cl,inactive
7,C1CS1,inactive
8,O=C=NC1CCCCC1,inactive
9,CN1C[C@H](C(=O)N[C@]2(C)O[C@@]3(O)[C@@H]4CCCN4C(=O)[C@H](Cc4ccccc4)N3C2=O)C=C2c3cccc4[nH]cc(c34)C[C@H]21,inactive
10,Nc1cc(Cl)cc(C(=O)O)c1Cl,inactive
11,COc1ccc(C(=O)c2c(C)n(CCN3CCOCC3)c3ccccc23)cc1,inactive
12,CC(C)(C)N(NC(=O)c1ccc(Cl)cc1)C(=O)c1ccccc1,inactive
13,O=C([O-])c1ccccn1.O=C([O-])c1ccccn1.O=C([O-])c1ccccn1.[Cr+3],inactive
14,COCc1cnc(C2=NC(C)(C(C)C)C(=O)N2)c(C(=O)O)c1 (stereo not given),inactive
15,C[C@H]1O[C@H](OC2[C@@H](O)[C@@H](O)C(O)[C@H](O)[C@H]2O)[C@@H](N)C[C@@H]1N=C(N)C(=O)O (stereo not given in full),inactive
16,CC(C)c1ccc(NC(=O)N(C)C)cc1,inactive
17,COP(=O)(OC)OC(Br)C(Cl)(Cl)Br (stereo not given),inactive
18,CN[C@@H](C)[C@H](O)c1ccccc1,inactive
19,CC(Cc1ccccc1)NCc1ccccc1Cl (stereo not given),inactive
20,C[C@@H]1C[C@@H]([C@H](O)CC2CC(=O)NC(=O)C2)C(=O)[C@@H](C)C1,inactive
